# From the supplement of paper PMC10849652
# The full data set covers some 7,900 targets. This sample favours those with a hit. About 0.6% of all pairs of compound and target were hits. Unmarked numbers belong to inactive results.
# Columns and labels:
# Experiment in all cases: log2 fold change, soluble protein after heating vs DMSO (PISA); higher = thermal stabilisation; K562 cells, 10 uM, 30 min; active = over 0.2 and 3.5 SD of the protein, either way, in both replicates (recomputed)
# [1] = compound: COC1=CC=C(C=C1)CN2C=CC3=C2C=C(C=C3)C(=O)NO
# Outline: (§1)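 K562 cells at 2×10^6 cells/mL were treated for 30 min with 10 μM compound, and aliquots were heated for 3 min over 48°C-58°C before pooling. Extraction used PBS with 0.5% NP-40 at 4°C, and soluble protein was the supernatant after 21,000xg for 90 min, measured by TMTpro 16plex LC-MS/MS with channel sums equalised. Thermal stability values, relative to control samples and from duplicates, are log2 fold changes.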
# filanesib = compound: CON(C)C(=O)N1N=C(c2cc(F)ccc2F)S[C@@]1(CCCN)c1ccccc1 [filanesib]
# Outline: as §1
# zotarolimus = compound: CO[C@H]1C[C@@H]2CC[C@@H](C)[C@@](O)(O2)C(=O)C(=O)N2CCCC[C@H]2C(=O)O[C@H]([C@H](C)C[C@@H]2CC[C@H](n3cnnn3)[C@H](OC)C2)CC(=O)[C@H](C)/C=C(\C)[C@@H](O)[C@@H](OC)C(=O)[C@H](C)C[C@H](C)/C=C/C=C/C=C/1C [zotarolimus]
# Outline: as §1
# idasanutlin = compound: COc1cc(C(=O)O)ccc1NC(=O)[C@@H]1N[C@@H](CC(C)(C)C)[C@](C#N)(c2ccc(Cl)cc2F)[C@H]1c1cccc(Cl)c1F [idasanutlin]
# Outline: as §1
# alisertib = compound: COc1cc(Nc2ncc3c(n2)-c2ccc(Cl)cc2C(c2c(F)cccc2OC)=NC3)ccc1C(=O)O [alisertib]
# Outline: as §1
# [2] = compound: COc1cc2nc(-c3cc(F)ccc3O)nc(N[C@@H]3CNC[C@H]3C(C)(C)O)c2cc1OC
# Outline: as §1
# gefitinib = compound: COc1cc2ncnc(Nc3ccc(F)c(Cl)c3)c2cc1OCCCN1CCOCC1 [gefitinib]
# Outline: as §1
# [3] = compound: COc1cccc2cc(-c3nc([C@H]4CC[C@H](C(=O)O)CC4)n4ncnc(N)c34)[nH]c12
# Outline: as §1
# lapatinib = compound: CS(=O)(=O)CCNCc1ccc(-c2ccc3ncnc(Nc4ccc(OCc5cccc(F)c5)c(Cl)c4)c3c2)o1 [lapatinib]
# Outline: as §1
# pictilisib = compound: CS(=O)(=O)N1CCN(Cc2cc3nc(-c4cccc5[nH]ncc45)nc(N4CCOCC4)c3s2)CC1 [pictilisib]
# Outline: as §1
# Sequence of UniProt Q86UP2 (Q86UP2 whole entry, looked up): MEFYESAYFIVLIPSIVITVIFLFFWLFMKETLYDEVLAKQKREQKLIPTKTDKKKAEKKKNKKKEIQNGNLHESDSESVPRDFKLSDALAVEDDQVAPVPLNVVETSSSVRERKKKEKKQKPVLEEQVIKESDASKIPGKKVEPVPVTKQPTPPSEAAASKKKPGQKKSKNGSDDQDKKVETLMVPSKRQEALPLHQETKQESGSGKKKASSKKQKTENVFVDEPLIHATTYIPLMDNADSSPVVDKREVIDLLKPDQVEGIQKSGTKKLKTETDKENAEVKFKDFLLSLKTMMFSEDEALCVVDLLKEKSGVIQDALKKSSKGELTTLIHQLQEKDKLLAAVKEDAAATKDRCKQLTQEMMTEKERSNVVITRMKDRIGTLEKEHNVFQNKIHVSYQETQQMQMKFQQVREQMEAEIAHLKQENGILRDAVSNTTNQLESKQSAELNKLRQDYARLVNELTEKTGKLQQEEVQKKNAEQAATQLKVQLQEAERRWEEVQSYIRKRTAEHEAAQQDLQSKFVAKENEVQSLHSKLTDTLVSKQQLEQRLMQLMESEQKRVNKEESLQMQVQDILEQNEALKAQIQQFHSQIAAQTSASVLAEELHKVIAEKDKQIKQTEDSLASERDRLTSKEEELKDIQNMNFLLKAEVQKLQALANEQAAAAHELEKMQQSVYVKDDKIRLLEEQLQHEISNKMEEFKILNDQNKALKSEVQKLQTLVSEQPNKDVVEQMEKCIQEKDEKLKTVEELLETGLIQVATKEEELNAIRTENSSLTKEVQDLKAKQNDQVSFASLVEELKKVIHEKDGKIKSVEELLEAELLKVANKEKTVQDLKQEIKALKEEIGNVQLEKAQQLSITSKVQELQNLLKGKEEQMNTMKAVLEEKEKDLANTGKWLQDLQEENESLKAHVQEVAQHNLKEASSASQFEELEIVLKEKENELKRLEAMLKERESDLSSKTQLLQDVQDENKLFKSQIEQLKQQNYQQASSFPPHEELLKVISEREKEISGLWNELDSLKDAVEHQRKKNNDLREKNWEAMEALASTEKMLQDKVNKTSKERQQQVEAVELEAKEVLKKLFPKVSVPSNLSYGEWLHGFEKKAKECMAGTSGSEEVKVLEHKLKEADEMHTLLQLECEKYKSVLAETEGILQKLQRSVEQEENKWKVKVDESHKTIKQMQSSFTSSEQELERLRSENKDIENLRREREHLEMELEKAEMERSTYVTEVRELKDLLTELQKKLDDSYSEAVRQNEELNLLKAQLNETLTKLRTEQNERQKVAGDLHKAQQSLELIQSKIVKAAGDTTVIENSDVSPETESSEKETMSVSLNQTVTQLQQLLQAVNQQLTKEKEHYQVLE
# Sequence of UniProt Q02750 (Q02750 whole entry, looked up): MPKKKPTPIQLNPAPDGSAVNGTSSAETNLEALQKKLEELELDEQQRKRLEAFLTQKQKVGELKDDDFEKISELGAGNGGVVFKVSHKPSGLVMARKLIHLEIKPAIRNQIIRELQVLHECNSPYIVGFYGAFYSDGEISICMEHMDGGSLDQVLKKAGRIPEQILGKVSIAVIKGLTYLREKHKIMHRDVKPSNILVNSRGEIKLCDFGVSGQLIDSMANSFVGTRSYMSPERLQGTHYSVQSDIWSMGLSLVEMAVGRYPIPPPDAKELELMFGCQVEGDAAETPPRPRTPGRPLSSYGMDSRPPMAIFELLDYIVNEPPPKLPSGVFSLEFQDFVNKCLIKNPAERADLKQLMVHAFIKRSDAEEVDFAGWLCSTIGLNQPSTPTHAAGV
# Sequence of UniProt Q12905 (Q12905 whole entry, looked up): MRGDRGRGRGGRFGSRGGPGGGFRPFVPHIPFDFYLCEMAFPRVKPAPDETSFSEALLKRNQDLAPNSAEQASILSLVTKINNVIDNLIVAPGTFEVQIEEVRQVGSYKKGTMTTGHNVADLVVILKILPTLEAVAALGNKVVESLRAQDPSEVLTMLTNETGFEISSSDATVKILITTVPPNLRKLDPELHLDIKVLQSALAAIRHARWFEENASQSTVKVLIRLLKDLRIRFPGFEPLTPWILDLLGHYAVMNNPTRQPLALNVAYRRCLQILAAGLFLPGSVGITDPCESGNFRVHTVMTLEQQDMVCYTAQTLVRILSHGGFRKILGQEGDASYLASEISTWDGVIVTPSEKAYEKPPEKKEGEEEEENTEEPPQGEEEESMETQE
# Sequence of UniProt Q71SY5 (Q71SY5 whole entry, looked up): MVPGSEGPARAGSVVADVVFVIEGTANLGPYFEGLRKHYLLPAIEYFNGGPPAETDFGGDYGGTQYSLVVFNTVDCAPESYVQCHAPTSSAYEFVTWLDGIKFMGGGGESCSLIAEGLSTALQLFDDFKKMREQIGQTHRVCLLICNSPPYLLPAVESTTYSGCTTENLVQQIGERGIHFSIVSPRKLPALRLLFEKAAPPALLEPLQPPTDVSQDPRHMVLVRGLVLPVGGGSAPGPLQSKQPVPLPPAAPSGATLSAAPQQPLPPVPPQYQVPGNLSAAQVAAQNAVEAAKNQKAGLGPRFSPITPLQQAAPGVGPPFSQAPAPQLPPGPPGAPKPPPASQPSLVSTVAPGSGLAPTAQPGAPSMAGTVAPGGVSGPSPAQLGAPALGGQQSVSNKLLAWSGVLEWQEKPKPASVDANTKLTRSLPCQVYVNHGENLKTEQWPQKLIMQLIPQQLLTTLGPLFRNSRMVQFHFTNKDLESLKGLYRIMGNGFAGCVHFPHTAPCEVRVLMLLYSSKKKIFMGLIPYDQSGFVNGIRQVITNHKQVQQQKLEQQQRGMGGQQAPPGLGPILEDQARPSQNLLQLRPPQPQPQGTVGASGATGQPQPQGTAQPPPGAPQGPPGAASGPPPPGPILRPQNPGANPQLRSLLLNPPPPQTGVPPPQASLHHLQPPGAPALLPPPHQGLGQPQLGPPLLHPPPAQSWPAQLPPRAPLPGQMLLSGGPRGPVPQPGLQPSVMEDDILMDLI
# Sequence of UniProt Q08431 (Q08431 whole entry, looked up): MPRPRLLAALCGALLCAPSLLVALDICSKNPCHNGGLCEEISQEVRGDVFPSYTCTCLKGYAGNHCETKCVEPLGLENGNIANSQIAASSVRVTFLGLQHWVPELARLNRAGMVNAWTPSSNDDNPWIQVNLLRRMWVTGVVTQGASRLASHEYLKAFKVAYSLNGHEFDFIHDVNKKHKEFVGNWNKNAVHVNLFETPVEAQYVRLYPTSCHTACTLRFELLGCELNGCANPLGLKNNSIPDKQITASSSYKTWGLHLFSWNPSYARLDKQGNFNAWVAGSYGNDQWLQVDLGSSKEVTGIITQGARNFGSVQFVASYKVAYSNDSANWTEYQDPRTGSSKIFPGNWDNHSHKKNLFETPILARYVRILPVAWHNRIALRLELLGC
# Sequence of UniProt Q9Y6R4 (Q9Y6R4 whole entry, looked up): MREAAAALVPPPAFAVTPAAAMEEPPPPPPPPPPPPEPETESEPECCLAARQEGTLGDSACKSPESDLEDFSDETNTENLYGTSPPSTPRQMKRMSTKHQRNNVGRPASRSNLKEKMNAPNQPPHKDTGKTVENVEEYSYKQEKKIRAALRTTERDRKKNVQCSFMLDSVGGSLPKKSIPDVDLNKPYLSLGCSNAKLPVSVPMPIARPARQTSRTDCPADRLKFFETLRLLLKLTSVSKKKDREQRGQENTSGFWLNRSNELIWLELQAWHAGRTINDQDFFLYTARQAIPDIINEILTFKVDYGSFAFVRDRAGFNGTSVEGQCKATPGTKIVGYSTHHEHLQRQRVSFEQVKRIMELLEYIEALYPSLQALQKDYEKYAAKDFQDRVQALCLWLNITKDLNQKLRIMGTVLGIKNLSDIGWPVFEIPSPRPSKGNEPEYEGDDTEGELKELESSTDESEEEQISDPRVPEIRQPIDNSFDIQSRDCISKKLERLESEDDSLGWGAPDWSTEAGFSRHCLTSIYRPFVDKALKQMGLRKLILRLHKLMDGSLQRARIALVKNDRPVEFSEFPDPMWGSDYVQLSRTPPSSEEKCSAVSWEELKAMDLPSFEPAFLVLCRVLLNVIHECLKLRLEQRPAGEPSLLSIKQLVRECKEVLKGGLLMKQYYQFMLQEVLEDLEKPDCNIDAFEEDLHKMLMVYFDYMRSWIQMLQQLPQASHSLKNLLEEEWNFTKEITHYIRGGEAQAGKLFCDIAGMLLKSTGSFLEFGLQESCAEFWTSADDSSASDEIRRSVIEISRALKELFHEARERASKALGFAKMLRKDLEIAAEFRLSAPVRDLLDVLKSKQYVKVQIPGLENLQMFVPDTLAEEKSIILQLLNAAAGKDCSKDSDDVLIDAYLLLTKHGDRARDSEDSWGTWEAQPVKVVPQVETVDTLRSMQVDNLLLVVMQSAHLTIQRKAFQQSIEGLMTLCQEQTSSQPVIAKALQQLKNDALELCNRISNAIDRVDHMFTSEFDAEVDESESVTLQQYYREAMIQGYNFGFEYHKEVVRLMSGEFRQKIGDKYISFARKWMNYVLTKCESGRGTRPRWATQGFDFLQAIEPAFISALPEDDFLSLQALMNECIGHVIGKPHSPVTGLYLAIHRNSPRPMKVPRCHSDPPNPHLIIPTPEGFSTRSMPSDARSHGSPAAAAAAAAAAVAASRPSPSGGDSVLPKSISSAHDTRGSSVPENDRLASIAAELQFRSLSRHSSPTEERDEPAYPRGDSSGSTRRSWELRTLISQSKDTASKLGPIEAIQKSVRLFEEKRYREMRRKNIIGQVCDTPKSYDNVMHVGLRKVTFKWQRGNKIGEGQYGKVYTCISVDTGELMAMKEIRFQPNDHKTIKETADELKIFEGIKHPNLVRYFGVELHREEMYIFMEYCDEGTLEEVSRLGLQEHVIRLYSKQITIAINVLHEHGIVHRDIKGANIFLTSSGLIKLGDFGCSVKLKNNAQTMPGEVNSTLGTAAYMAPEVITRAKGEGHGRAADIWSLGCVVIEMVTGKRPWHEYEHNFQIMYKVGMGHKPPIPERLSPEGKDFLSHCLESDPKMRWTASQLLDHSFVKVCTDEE
Target,log2 fold change [1],log2 fold change (filanesib),log2 fold change (zotarolimus),log2 fold change (idasanutlin),log2 fold change (alisertib),log2 fold change [2],log2 fold change (gefitinib),log2 fold change [3],log2 fold change (lapatinib),log2 fold change (pictilisib)
MFGE8 (UniProt Q08431),-0.129,0.129,-0.03,0.05,-0.147,0.019,0.069,-0.124,0.079,0.122
METTL18 (UniProt O95568),-0.364 (active),0.009,0.033,-0.022,0.006,0.075,-0.033,0.057,0.069,0.026
IPO7 (UniProt O95373),0.053,-0.094,0.014,-0.103,-0.087,-0.111,0,-0.014,-0.008,-0.006
MIEF1 (UniProt L0R8F8),0.104,-0.072,0.023,-0.063,-0.084,-0.148,-0.005,0,0.135,0.033
MED25 isoform 3 (UniProt Q71SY5),-0.015,-0.018,0.136,0.004,0.048,-0.01,0.093,-0.285,-0.03,0.103
IRAK4 (UniProt Q9NWZ3),0.012,-0.028,0.01,0.004,-0.059,0.104,0.109,0.007,-0.004,-0.099
LEMD3 (UniProt Q9Y2U8),0.036,0,0.107,-0.023,0.073,-0.001,-0.013,0.069,0.044,0.047
MCL1 (UniProt Q07820),-0.092,0.029,0.093,0.145,-0.12,-0.442 (active),-0.18,0.055,-0.249,-0.026
MFN1 (UniProt Q8IWA4),0.042,-0.182,0.06,0.034,0.262,-0.523 (active),0.017,0.03,0.002,0.024
MCCC2 (UniProt Q9HCC0),0.137,-0.07,0,-0.033,-0.057,-0.022,0.006,0.083,0.001,-0.031
ILF2 (UniProt Q12905),0.086,0.101,-0.024,0.084,-0.146,0.068,-0.045,-0.08,0.101,-0.035
LARP1 (UniProt Q6PKG0),0,0.048,-0.048,0.089,0.137,-0.001,-0.049,-0.161,0.023,-0.152
MAPKAPK3 (UniProt Q16644),-0.146,0,-0.034,-0.088,0.018,0.037,0.27,0.01,-0.065,0.039
KTN1 (UniProt Q86UP2),0.023,0.146,0.034,0.004,0.032,-0.001,-0.08,-0.116,-0.038,-0.086
KLHDC4 (UniProt Q8TBB5),-0.045,0.435 (active),0.044,0.199,-0.023,0.076,0.03,0.1,-0.026,0.029
KDELR2 (UniProt P33947),-0.155,-0.105,0.035,-0.162,-0.014,-0.136,-0.064,0.048,-0.127,-0.013
MFSD5 isoform 2 (UniProt Q6N075),0.037,0.018,-0.149,-0.058,0.011,-0.026,0.039,0.12,0.045,0.062
ILK (UniProt Q13418),-0.444 (active),0.023,-0.052,0.021,0.038,0.036,0.007,0,-0.05,0.068
MAP2K1 (UniProt Q02750),0.022,-0.05,-0.007,-0.047,-0.048,0.02,-0.011,0.029,-0.045,0.04
LDLR (UniProt P01130),-0.012,0.005,-0.07,0.009,0.073,-0.017,0.095,0.008,0.042,0.078
MFN2 (UniProt O95140),0.04,-0.112,0.016,0,-0.043,-0.438 (active),0.01,-0.006,0.027,-0.058
MAP3K4 isoform 2 (UniProt Q9Y6R4),0.004,-0.037,0.003,-0.023,-0.043,0.03,0.034,0.086,0.024,0.11
MAPKAPK2 (UniProt P49137),0.066,-0.06,-0.012,-0.054,-0.03,0.118,0.11,0.01,-0.025,0.023
LAMP2 (UniProt P13473),-0.125,-0.058,-0.022,-0.005,-0.006,-0.012,0.005,0.084,-0.079,0.046
MIEF1 (UniProt Q9NQG6),0.053,-0.18,0.006,-0.066,-0.033,-0.382 (active),0.051,0.001,0.004,-0.027
LARP4B (UniProt Q92615),0.035,0.056,0.004,0.053,-0.054,-0.108,0.011,-0.06,0.081,-0.009
IPO13 (UniProt O94829),-0.017,-0.144,-0.039,-0.038,0.021,-0.024,-0.047,0.008,0.038,0.109
MAPK9 (UniProt P45984),-0.004,-0.01,-0.022,-0.062,-0.072,0.043,0.009,0.001,-0.039,0.075
